PubChem BioAssay (EPA / NIEHS)
Several values for one entry are separate records, joined by “and”; a condition that tells them apart may be missing. Identical values can stand only once. Some compounds were tested as several samples or in several runs, with calls that do not always agree. Activity calls are given as the source filed them. Rule for the calls: active = hit-call score of the fitted dose curve at least 0.9, where 1 is the maximum; inactive = score below 0.9.

Experiments:
[1] = target: Bile acid receptor (Homo sapiens) (UniProt Q96RI1); assay: ATG_IR1_CIS: Attagene CIS-FACTORIAL HepG2 Assay for human Nuclear Receptor Subfamily 1 Group H Member 4 (NR1H4), IR1 submotif (AID 2282946); details: IR1 reporter transcription, actives raise or lower the signal
Sequence of Bile acid receptor (Homo sapiens) (Q96RI1 whole entry, looked up): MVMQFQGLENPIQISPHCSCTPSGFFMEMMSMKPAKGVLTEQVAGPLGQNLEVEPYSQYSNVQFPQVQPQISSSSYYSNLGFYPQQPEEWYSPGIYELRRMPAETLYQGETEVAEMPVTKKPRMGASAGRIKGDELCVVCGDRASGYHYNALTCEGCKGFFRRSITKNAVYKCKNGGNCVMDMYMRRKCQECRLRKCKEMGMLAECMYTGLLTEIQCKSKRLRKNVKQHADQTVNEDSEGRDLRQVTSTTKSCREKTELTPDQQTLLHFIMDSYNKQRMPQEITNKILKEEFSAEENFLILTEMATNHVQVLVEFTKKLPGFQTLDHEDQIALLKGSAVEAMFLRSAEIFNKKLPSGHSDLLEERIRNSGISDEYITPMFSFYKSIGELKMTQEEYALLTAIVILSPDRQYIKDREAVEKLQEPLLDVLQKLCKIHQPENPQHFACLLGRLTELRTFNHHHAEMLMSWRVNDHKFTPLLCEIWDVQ
In short: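 HepG2 cells transiently transfected with multiple cis-promoter-driven reporter units to measure endogenous transcription factor activity; 24 h exposure. Reporter mRNA read by RT-PCR, FAM labelling, HpaI digestion and capillary electrophoresis. Bidirectional fit versus DMSO.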

[2] = ATG_GRE_CIS: Attagene CIS-FACTORIAL HepG2 Assay for human Glucocorticoid Response Elements (GRE) (AID 2282947); details: HepG2 GRE cis-reporter, Attagene multiplex mRNA; actives raise or lower the signal
In short: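 Endogenous transcription factor activity is read through cis-element reporter constructs transiently transfected into HepG2 cells. After 24 h treatment, labelled RT-PCR products are resolved by capillary electrophoresis; DMSO sets baseline for bidirectional curve fitting.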

[3] = ATG_ISRE_CIS: Attagene CIS-FACTORIAL HepG2 Assay for human Interferon Regulatory Factor 1 (IRF1) binding to an Interferon-Stimulated Response Element (ISRE) (AID 2282948); details: HepG2 ISRE cis-reporter (Attagene), mRNA transcription readout; actives raise or lower the signal
In short: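 Quantitation relies on labelled RT-PCR fragments separated by capillary electrophoresis. Human HepG2 cells bearing cis-promoter reporter constructs were treated 24 h; DMSO served as baseline for bidirectional fitting.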

[4] = ATG_M_32_CIS: Attagene CIS-FACTORIAL HepG2 Assay for M32 Transcription Factor (Internal Marker) (AID 2282949); details: HepG2 Attagene cis-factorial M32 reporter, mRNA; actives raise or lower the signal;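 note: background control marker of the multiplexed CIS panel rather than a real target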
In short: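 Internal background marker read-out: RT-PCR/capillary electrophoresis fluorescence of reporter transcripts from transiently transfected HepG2 cells after 24 h chemical exposure. Activity fitted bidirectionally relative to DMSO negative control.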

[5] = ATG_M_06_CIS: Attagene CIS-FACTORIAL HepG2 Assay for M06 Transcription Factor (Internal Marker) (AID 2282950); details: HepG2 Attagene CIS-FACTORIAL M06 internal marker reporter; actives raise or lower the signal
In short: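 Fluorescence-labelled RT-PCR products from cis-promoter reporter units, cut with HpaI and resolved by capillary electrophoresis, give the signal. Cells are human HepG2, dosed for 24 h. Serves as background control, fitted relative to DMSO.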

[6] = target: Hepatocyte nuclear factor 6 (Homo sapiens) (UniProt Q9UBC0); assay: ATG_HNF6_CIS: Attagene CIS-FACTORIAL HepG2 Assay for human Hepatocyte Nuclear Factor 6 (HNF6) (AID 2282952); details: HepG2 Attagene cis-factorial HNF6 reporter transcription; actives raise or lower the signal
Sequence of Hepatocyte nuclear factor 6 (Homo sapiens) (Q9UBC0 whole entry, looked up): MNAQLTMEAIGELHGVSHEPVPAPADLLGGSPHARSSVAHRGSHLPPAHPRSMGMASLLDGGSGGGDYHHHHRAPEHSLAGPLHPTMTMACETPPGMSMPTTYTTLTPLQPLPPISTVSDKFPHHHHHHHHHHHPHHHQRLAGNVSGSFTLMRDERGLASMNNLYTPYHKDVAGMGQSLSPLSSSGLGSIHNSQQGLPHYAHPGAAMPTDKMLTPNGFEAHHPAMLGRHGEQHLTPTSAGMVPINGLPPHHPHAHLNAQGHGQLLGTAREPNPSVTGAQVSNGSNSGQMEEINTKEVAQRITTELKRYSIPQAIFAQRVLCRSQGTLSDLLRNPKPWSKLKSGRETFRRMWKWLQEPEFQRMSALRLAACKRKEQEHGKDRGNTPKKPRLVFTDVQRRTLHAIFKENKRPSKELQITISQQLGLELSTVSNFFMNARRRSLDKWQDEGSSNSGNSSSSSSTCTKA
In short: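 Transiently transfected HepG2 cells expressing cis-regulated reporter transcription units were exposed to chemical for 24 h in a 24-well format. Reporter transcript abundance was determined by fluorescence capillary electrophoresis.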

[7] = target: Heat shock factor protein 1 (Homo sapiens) (UniProt Q00613); assay: ATG_HSE_CIS: Attagene CIS-FACTORIAL HepG2 Assay for human Heat Shock Transcription Factor 1 (HSE) (AID 2282953); details: HepG2 HSE cis-reporter, Attagene RNA transcription; actives raise or lower the signal
Sequence of Heat shock factor protein 1 (Homo sapiens) (Q00613 whole entry, looked up): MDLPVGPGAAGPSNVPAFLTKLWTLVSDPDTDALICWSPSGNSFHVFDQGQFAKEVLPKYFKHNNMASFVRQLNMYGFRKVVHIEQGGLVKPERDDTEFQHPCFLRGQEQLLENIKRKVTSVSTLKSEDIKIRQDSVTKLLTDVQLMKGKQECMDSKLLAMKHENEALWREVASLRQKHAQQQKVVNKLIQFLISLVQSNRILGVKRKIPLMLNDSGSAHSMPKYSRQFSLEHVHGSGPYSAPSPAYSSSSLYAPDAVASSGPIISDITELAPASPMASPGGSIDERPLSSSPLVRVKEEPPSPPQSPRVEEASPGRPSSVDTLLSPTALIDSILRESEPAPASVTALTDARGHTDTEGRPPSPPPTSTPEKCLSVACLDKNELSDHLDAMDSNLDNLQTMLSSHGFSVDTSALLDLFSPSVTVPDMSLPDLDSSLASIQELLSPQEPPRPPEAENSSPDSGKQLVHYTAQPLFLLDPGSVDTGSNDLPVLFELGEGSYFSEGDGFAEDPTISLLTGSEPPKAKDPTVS
In short: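 After a 24 h incubation with test chemical, transfected HepG2 cells were harvested for RNA; reporter transcripts were measured by RT-PCR and capillary electrophoresis. Values reflect gain or loss of signal relative to DMSO.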

[8] = target: Paired box protein Pax-6 (Homo sapiens) (UniProt P26367); assay: ATG_Pax6_CIS: Attagene CIS-FACTORIAL HepG2 Assay for human Paired Box 6 (PAX6) (AID 2282956); details: HepG2 CIS-FACTORIAL PAX6 reporter transcription, RNA readout; actives raise or lower the signal
Sequence of Paired box protein Pax-6 (Homo sapiens) (P26367 whole entry, looked up): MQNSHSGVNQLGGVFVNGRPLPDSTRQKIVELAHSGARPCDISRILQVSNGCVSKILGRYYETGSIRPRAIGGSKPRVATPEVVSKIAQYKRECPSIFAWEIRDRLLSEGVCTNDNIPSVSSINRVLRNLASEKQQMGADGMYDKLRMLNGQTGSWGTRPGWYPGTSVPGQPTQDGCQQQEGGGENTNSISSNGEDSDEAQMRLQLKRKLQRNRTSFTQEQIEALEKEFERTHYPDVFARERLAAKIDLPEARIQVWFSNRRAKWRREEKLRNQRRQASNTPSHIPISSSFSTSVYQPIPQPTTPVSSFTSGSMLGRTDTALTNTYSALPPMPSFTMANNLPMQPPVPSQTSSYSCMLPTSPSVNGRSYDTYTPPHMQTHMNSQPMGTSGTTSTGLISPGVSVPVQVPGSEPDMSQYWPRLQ
In short: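 After twenty-four hours of chemical exposure, transfected HepG2 cells are harvested for RNA. Cis-promoter reporter transcripts are amplified, fluorescently labelled and sized by capillary electrophoresis, with gain and loss of signal scored against DMSO.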

[9] = ATG_PXRE_CIS: Attagene CIS-FACTORIAL HepG2 Assay for human Pregnane X Receptor Element (PXRE) (AID 2282957); details: HepG2 Attagene CIS-FACTORIAL PXRE reporter, mRNA; actives raise or lower the signal
In short: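 Cis-element reporter mRNA in human hepatoma HepG2 cells is measured 24 h post-dosing by RT-PCR, primer-extension labeling and capillary electrophoresis; gain or loss of signal is fitted relative to DMSO.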

[10] = ATG_RORE_CIS: Attagene CIS-FACTORIAL HepG2 Assay for human RAR-related Orphan Receptor Element (RORE) (AID 2282959); details: HepG2 Attagene cis-factorial RORE reporter, mRNA; actives raise or lower the signal
In short: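 Cells were HepG2 carrying transfected cis-regulated reporter constructs, dosed for 24 hours. Total RNA was reverse-transcribed and reporter cDNA amplified, fluorescently labeled and sized by capillary electrophoresis. Activity was fitted bidirectionally relative to DMSO.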

[11] = ATG_Sox_CIS: Attagene CIS-FACTORIAL HepG2 Assay for human SRY-box transcription factor (SOX) (AID 2282960); details: HepG2 Attagene cis-factorial SOX reporter, mRNA; actives raise or lower the signal
In short: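 Transient MRTU transfection of HepG2; 24 h compound incubation; TriZol RNA, oligo(dT) RT, PCR, 6-FAM primer extension, HpaI cut, CE. Bidirectional fit, DMSO = baseline.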

[12] = target: Transcription factor Sp1 (Homo sapiens) (UniProt P08047); assay: ATG_Sp1_CIS: Attagene CIS-FACTORIAL HepG2 Assay for human Specificity Protein 1 (Sp1) (AID 2282961); details: HepG2 Sp1 cis-reporter transcription, actives raise or lower the signal
Sequence of Transcription factor Sp1 (Homo sapiens) (P08047 whole entry, looked up): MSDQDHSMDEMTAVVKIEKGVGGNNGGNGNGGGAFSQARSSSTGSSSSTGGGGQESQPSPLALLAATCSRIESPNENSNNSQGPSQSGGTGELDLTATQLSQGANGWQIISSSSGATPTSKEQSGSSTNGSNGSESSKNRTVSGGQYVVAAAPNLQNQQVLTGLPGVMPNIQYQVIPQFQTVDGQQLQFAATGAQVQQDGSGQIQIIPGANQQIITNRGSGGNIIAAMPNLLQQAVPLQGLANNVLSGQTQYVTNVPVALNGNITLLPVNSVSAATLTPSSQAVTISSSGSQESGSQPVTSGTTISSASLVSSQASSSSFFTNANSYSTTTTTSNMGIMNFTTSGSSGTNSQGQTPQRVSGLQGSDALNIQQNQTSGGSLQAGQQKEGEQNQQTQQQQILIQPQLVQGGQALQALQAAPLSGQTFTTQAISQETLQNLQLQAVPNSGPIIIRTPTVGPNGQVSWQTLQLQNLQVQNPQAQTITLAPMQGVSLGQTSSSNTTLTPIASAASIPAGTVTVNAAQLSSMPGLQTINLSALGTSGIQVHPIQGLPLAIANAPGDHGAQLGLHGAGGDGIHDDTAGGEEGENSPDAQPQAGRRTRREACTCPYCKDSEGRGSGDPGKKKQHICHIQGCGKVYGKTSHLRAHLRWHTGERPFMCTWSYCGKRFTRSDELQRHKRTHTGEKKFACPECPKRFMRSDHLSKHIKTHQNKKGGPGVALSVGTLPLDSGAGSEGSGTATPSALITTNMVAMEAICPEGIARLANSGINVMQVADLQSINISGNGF
In short: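 Endogenous Sp1 activity was gauged in human liver HepG2 cells bearing transfected reporter units under a cis-regulating promoter. After 24 h dosing, reporter mRNA was quantified by RT-PCR with capillary electrophoresis, and activity fitted bidirectionally versus DMSO.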

[13] = ATG_SREBP_CIS: Attagene CIS-FACTORIAL HepG2 Assay for human Sterol Regulatory Element Binding (SREBP) (AID 2282962); details: HepG2 Attagene cis-factorial SREBP reporter, mRNA; actives raise or lower the signal
In short: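 Twenty-four hours after chemical dosing of transfected HepG2 cultures, reporter RNA was converted to cDNA, amplified, end-labelled with 6-FAM and resolved by capillary electrophoresis. Responses were fitted relative to DMSO.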

[14] = target: Signal transducer and activator of transcription 3 (Homo sapiens) (UniProt P40763); assay: ATG_STAT3_CIS: Attagene CIS-FACTORIAL HepG2 Assay for human Signal Transducer and Activator of Transcription 3 (STAT3) (AID 2282963); details: HepG2, Attagene cis-factorial STAT3 reporter transcription; actives raise or lower the signal
Sequence of Signal transducer and activator of transcription 3 (Homo sapiens) (P40763 whole entry, looked up): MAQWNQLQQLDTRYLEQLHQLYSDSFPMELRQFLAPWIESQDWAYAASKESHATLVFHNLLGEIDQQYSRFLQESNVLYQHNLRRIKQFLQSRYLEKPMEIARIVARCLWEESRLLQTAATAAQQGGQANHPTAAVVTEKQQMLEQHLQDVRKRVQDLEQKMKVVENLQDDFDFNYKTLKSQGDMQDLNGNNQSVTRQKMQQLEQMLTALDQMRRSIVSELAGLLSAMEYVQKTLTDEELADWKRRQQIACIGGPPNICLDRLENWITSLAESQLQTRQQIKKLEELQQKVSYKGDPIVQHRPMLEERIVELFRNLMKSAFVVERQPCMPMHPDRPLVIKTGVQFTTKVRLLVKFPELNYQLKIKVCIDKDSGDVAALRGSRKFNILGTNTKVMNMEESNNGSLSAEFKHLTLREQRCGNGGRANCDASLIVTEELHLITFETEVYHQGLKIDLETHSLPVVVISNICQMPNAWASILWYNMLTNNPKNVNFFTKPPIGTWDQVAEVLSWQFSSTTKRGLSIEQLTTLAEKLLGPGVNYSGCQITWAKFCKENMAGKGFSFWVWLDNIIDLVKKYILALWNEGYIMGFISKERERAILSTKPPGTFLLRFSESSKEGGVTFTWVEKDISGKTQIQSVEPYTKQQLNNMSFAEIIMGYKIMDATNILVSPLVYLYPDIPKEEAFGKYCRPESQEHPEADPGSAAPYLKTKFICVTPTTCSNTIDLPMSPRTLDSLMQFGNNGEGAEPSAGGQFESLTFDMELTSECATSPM
In short: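 Values derive from bidirectional fits relative to DMSO of reporter mRNA levels, measured by RT-PCR with capillary electrophoresis, in HepG2 cells carrying transiently transfected cis-regulated reporter units and exposed 24 h.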

[15] = ATG_TA_CIS: Attagene CIS-FACTORIAL HepG2 Assay for human TA Basal Promoter (AID 2282964); details: HepG2 Attagene CIS-factorial TA basal promoter reporter; actives raise or lower the signal
In short: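 Multiplexed mRNA reporter assay, HepG2, 24 h. Reporter cDNA amplified, 6-FAM primer-extended, HpaI-cut, CE-sized; DMSO = negative control and baseline.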

[16] = ATG_TCF_b_cat_CIS: Attagene CIS-FACTORIAL HepG2 Assay for human T-Cell-Factor with beta-catenin (TCF/b-cat) (AID 2282965); details: HepG2 TCF/beta-catenin cis-reporter transcription, actives raise or lower the signal
In short: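 HepG2, transient MRTU transfection, cis-element-driven reporters (endogenous TFs). 24 h compound exposure. Readout: reporter mRNA by RT-PCR + 6-FAM primer extension, HpaI digest, capillary electrophoresis. Gain/loss fit vs DMSO baseline.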

[17] = target: Hypoxia-inducible factor 1-alpha (Homo sapiens) (UniProt Q16665); assay: ATG_HIF1a_CIS: Attagene CIS-FACTORIAL HepG2 Assay for human Hypoxia Inducible Factor 1 (HIF1A) (AID 2282951); details: HepG2 Attagene cis-factorial HIF1a reporter transcription; actives raise or lower the signal
Sequence of Hypoxia-inducible factor 1-alpha (Homo sapiens) (Q16665 whole entry, looked up): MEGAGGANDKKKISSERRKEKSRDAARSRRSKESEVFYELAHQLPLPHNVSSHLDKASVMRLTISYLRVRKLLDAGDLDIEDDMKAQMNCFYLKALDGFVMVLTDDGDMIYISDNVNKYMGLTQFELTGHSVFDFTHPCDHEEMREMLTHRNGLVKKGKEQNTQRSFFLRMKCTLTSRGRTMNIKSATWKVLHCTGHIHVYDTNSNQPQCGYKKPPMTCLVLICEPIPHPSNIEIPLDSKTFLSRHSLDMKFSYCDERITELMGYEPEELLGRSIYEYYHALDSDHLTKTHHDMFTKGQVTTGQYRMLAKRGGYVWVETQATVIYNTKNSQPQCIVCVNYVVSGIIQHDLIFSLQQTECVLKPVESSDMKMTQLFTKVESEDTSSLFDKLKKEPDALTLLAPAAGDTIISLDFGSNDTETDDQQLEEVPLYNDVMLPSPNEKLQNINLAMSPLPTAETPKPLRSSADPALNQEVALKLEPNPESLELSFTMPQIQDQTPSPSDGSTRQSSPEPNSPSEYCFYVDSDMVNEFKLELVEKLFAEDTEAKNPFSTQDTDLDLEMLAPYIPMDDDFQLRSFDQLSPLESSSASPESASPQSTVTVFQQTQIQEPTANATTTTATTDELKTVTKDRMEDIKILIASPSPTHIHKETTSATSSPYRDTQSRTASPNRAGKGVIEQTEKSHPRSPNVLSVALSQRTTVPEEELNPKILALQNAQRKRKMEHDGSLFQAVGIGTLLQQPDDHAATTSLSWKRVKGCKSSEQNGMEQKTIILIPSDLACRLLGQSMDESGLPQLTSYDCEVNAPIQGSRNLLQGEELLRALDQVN
In short: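 Measures endogenous transcription-factor activity through cis-regulated reporter mRNA in HepG2. Cells dosed 24 h; transcripts quantified by RT-PCR with 6-FAM-labelled products separated by capillary electrophoresis; DMSO serves as negative control.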

[18] = ATG_MRE_CIS: Attagene CIS-FACTORIAL HepG2 Assay for human Metal Responsive Element (MRE) (AID 2282954); details: HepG2 MRE cis-reporter transcription, Attagene multiplex; actives raise or lower the signal
In short: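 Fluorescent reporter fragments separated by capillary electrophoresis give mRNA induction for the MRE unit after 24 h treatment of transfected HepG2 cells. Endogenous transcription-factor activity is read; DMSO serves as negative control and baseline.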

[19] = ATG_PPRE_CIS: Attagene CIS-FACTORIAL HepG2 Assay for human Peroxisome Proliferator-activated Response Element (PPRE) (AID 2282958); details: HepG2 PPRE cis-element reporter, Attagene transcription factor profiling; actives raise or lower the signal
In short: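 Cells are first transfected transiently with the multiplexed reporter library, then dosed for 24 h. Total RNA is reverse-transcribed, amplified, fluorescently end-labeled and HpaI-cut before capillary electrophoresis; activity is fitted bidirectionally against DMSO controls.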

[20] = ATG_PBREM_CIS: Attagene CIS-FACTORIAL HepG2 Assay for human Phenobarbital-responsive Enhancer Module (PBREM) (AID 2282955); details: HepG2 PBREM cis-reporter, Attagene multiplexed transcription; actives raise or lower the signal
In short: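 Fluorescence of labelled reporter cDNA fragments, resolved by capillary electrophoresis, gives mRNA induction in transfected HepG2 cells treated for 24 h; DMSO serves as negative control and baseline.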

Measured: AC50

CCC1(c2ccc(N)cc2)CCC(=O)NC1=O (stereo unspecified)
active: [9] 64.9 µM
not listed: [17] | [18] | [19] | [20]
inactive: all other assays above

COc1ccc(OC)c(C=O)c1
active: [9] 16.9 µM
not listed: [15] | [16] | [20]
inactive: all other assays above

CN(CCCC(=O)c1cccnc1)N=O
active: [9] 27.2 µM
not listed: [11]
inactive: all other assays above

CC(C)CCCCCCOC(=O)c1ccccc1C(=O)OCCCCCCC(C)C
active: [9] 1.39 µM
not listed: [4] | [10] | [11] | [19]
inactive: all other assays above

CCCCOCCOC(C)=O
not listed: [2] | [15]
inactive: all other assays above

Cl/C=C\C[N+]12CN3CN(CN(C3)C1)C2
active: [1] 44.6 µM | [3] 100 µM | [7] 158 µM | [9] 45.2 µM | [16] 26 µM
not listed: [15] | [18] | [19]
inactive: all other assays above

O=C(Cc1ccccc1)c1ccccc1
active: [9] 27.2 µM
not listed: [15] | [18] | [19] | [20]
inactive: all other assays above

Fc1ccc(C2(Cn3cncn3)OC2c2ccccc2Cl)cc1 (stereo unspecified)
active: [9] 3.04 µM | [13] 27.3 µM
not listed: [11] | [16] | [19] | [20]
inactive: all other assays above

CC(C)(C)c1cc(O)ccc1O
active: [7] 187 µM | [8] 124 µM | [19] 65.6 µM | [10] 54.6 µM | [11] 179 µM | [16] 119 µM
not listed: [4] | [9] | [15] | [17] | [18]
inactive: all other assays above

O=C(c1ccccc1)C(Cl)Cl
active: [1] 5.81 µM | [3] 14.9 µM | [18] 26.7 µM | [8] 26.8 µM | [13] 26.4 µM | [16] 25 µM
not listed: [11] | [12] | [20]
inactive: all other assays above

Nc1ncc([N+](=O)[O-])s1
not listed: [4] | [16] | [18] | [20]
inactive: all other assays above

C[C@@H]1C[C@@H]([C@H](O)CC2CC(=O)NC(=O)C2)C(=O)[C@@H](C)C1
active: [1] 0.304 µM | [17] 119 nM and 22.9 µM | [7] 2.68 µM and 1.53 µM | [19] 27.5 µM
inactive: [1] | [4] | [5] | [17] | [6] | [7] | [18] | [8] | [19] | [10] | [11] | [12] | [13] | [14] | [15]

C(=NC1CCCCC1)=NC1CCCCC1
active: [3] 17.7 µM | [18] 33.4 µM | [20] 8.4 µM | [19] 2.46 µM | [10] 2.33 µM | [13] 17.2 µM
not listed: [2]
inactive: all other assays above

O=C(Cl)c1ccc(Cl)cc1
not listed: [4] | [18] | [20]
inactive: all other assays above

CCC(C)(C)c1ccc(O)c(C(C)(C)CC)c1
active: [1] 5.81 µM | [9] 2.73 µM | [19] 11.1 µM
not listed: [11] | [20]
inactive: all other assays above
